# Reference: PubChem BioAssay AID720708 (National Center for Advancing Translational Sciences (NCATS), 2013)
# In all, about 360,000 compounds went through this assay and about 660 (0.18%) were called active. Another 2% or so got no clear call; they are omitted. Calls follow the shape of the dose curve; as a rule, active = well fitted inhibition curve with a large enough effect; inconclusive = small, poorly fitted or top-dose-only effect; inactive = no such curve, though single readings can be large or run the other way. This excerpt belongs to a sample that is enriched for actives.
# Molecular target: Rap guanine nucleotide exchange factor 4 (Homo sapiens) (UniProt Q8WZA2)
# Sequence (Q8WZA2 whole entry, looked up): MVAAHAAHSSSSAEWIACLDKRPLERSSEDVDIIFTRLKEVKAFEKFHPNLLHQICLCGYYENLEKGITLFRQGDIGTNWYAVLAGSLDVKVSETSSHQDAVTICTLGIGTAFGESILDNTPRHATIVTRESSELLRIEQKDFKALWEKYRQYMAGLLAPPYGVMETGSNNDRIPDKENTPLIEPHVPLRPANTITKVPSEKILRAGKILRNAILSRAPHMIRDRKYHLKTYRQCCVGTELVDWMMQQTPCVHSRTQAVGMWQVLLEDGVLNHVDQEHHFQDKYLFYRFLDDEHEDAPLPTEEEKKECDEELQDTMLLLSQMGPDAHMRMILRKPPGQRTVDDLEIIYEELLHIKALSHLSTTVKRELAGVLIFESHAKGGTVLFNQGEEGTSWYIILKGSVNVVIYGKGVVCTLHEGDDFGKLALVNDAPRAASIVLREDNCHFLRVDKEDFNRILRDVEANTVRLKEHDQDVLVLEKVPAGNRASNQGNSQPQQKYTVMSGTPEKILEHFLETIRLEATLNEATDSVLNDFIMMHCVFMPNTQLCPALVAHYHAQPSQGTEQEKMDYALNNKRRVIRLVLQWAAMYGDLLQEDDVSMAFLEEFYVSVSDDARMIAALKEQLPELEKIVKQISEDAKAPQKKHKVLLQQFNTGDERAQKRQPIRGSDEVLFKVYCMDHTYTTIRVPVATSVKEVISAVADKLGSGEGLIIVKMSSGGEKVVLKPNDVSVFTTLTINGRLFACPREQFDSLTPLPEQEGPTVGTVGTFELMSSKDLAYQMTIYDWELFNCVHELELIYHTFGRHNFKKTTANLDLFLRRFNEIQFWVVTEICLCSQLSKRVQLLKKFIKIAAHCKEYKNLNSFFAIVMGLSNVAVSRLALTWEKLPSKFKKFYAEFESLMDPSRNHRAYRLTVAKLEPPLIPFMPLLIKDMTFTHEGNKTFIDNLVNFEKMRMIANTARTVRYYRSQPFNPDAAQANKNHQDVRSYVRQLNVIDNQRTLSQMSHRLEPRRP
# Assay: qHTS for Antagonist of cAMP-regulated guanine nucleotide exchange factor 2 (EPAC2): primary screen; also: nearly all actives have a fitted effect of over 45% in size
# Conditions: EPAC2 GEF exchange of Rap1B-BODIPY-GDP, fluorescence; series mostly up to 114 µM; activity, negative = inhibition: at the top concentration
# Description: In multi-cellular eukaryotic organisms, the effects of cAMP are transduced by two ubiquitously-expressed intracellular cAMP receptors, the classic protein kinase A/cAMP-dependent protein kinase (PKA/cAPK) and the more recently discovered exchange protein directly activated by cAMP/cAMP-regulated guanine nucleotide exchange factor (EPAC/cAMP-GEF). Both PKA and EPAC are ubiquitously expressed in all tissues, and an increase in intracellular cAMP levels will lead to the activation of both PKA and EPAC. Therefore, careful dissections of the individual role and relative contribution of EPAC and PKA within the overall cAMP signaling in various model systems are critical for further elucidating the mechanism of cAMP signaling. To date no EPAC-specific antagonists and agonist, as well as isoform-specific agonists have been reported, and developing EPAC-specific pharmacological probes to determine the physiological functions that EPAC play in the overall cAMP-mediated signaling remains a major challenge within the research field. Furthermore, identified regulators of EPAC may lead to new mechanism-based therapeutic strategies specifically targeting the EPAC / cAMP-signaling components as EPAC has been implicated to play important roles in major human pathological conditions such as diabetes, heart disease, and cancer.
# This qHTS will be used to screen the Molecular Libraries Small Molecule Repository (MLSMR) as a concentration-titration series using the NCGC unique quantitative screening (qHTS) platform to find inhibitors for EPAC2. In addition, this assay will also be used as a counterscreen for the EPAC1 qHTS. This fluorescent based assay is developed and validated for EPAC2 that measures exchange using EPAC effector Rap1 complex with BODIPY-GDP, a GDP analog with a tethered fluorophores. Inhibitors are identified by monitoring the change in fluorescence signal as the exchanged free BODIPY-GDP has a reduced fluorescence compared to Rap1-bound BODIPY-GDP. Decrease in signal (inhibition) is the desired outcome for the EPAC2 antagonist while no activity in this assay is desired for the EPAC1 antagonist counterscreen.
# NIH Chemical Genomics Center [NCGC]
# NIH Molecular Libraries Probe Centers Network [MLPCN]
# Assay Submitter (PI): Xiaodong Cheng, The University of Texas, Medical Branch
# Briefly, three uL of reagents (100 nM EPAC2, 250 nM RAP1B-BODIPY-GDP, 50 uM GDP) were dispensed into a 1536-well Greiner black solid-bottom medium binding assay plate. Controls and test compounds (23 nL) were transferred to the plate via a Kalypsys pin tool equipped with a 1536-pin array. The plates were centrifuged at 1,000 rpm for 15 seconds followed by 5 minute incubation at room temperature. The assay plates were read at 5 minute intervals for 30 minutes in the ViewLux plate reader using 480nm excitation and 540nm emission filters. The results were normalized to the agonist positive control ATA and DMSO.
# % is scaled to controls: 0 for no effect and ±100 for the full control effect; potency is read from the fitted curve at half-maximal effect.
SMILES,"activity, negative = inhibition",Potency
C[C@H](CO)N1C[C@H](C)[C@@H](CN(C)C(=O)c2cnccn2)Oc2ncc(Br)cc2C1=O,6.89% (inactive),
O=C(O)CCCN1C(=O)C2C3c4ccccc4C(c4ccccc43)[C@@H]2C1=O (stereo partly specified),6.33% (inactive),
CC1(C(=O)NS(=O)(=O)c2cccc(OC(F)F)c2)CCN1C(=O)COc1ccc(Cl)cc1 (stereo unspecified),7.7% (inactive),
CC1(C)OC(=O)C2=C(C[C@@H](C3CCCC3)O[C@@H]2c2ccc(Cl)cc2)O1,-4.79% (inactive),
CCOC(=O)c1cc(S(=O)(=O)NCCc2ccc(OC)c(OC)c2)cn1C,-4.79% (inactive),
C[N+](C)(C)CCNC(=O)c1cc[n+](Cc2ccccc2)c(/C=N/O)c1,-2.59% (inactive),
CCOc1ccccc1Oc1cn[nH]c1-c1ccc(OC)cc1O,-10.8% [at 57.1 µM] (inactive),
O=c1[nH]cnc(O)c1C(c1ccc(F)cc1)c1c(O)nc[nH]c1=O,3.99% (inactive),
COc1ccc(N(C)S(=O)(=O)c2cccc3nsnc23)cc1,-26% (inactive),
COc1ccc(NC(=O)CNC(=O)Cn2ccc3ccccc3c2=O)c(OC)c1,3.29% (inactive),
O=C(O)c1ccc(/C=C2\SC(=S)N(NC(=O)c3ccc(Br)cc3)C2=O)cc1,5.01% (inactive),
CO[C@@H]1CN(C)C(=O)c2cc(NC(=O)C3CC3)ccc2OC[C@H](C)N(C(=O)CN2CCOCC2)C[C@@H]1C,3.76% (inactive),
FC(F)(F)c1cccc(-c2nc3ccccc3n2C(c2ccccc2)c2nc3ccccc3[nH]2)c1 (stereo unspecified),4.94% (inactive),
COc1c(F)c(F)c(-c2csc(N)n2)c(F)c1F,1.67% (inactive),
COCOCCn1cc(CN2CCS(=O)(=O)N(Cc3ccc(-c4cccc(N(C)C)c4)cc3)C(CC(C)C)C2=O)nn1 (stereo unspecified),-4.15% (inactive),
C#CCOCCOCCOCCNc1nc(N2CCN(C(=O)C([C@@H](C)O)n3cc([C@@H](N)CCCCN)nn3)CC2)nc(N2CCN(C(=O)[C@H](CCCCN)n3cc(CN)nn3)CC2)n1 (stereo partly specified),-4.66% (inactive),
C=C1C(=O)OC2C1CCC(C)=CCCC1(C)OC21 (stereo unspecified),5.97% (inactive),
CCc1nn(CCCC(=O)Nc2ccc(C)c(C)c2)c(=O)c2cc3occc3n12,-2.6% (inactive),
CCN1CCCC1CNC(=O)c1ccc2c(c1)NC(=O)/C(=C\c1ccccc1F)S2 (stereo unspecified),11.4% (inactive),
COc1ccc(N(CC(=O)NC2CCCCC2)S(=O)(=O)c2c(C)[nH]c(=O)[nH]c2=O)cc1,-0.251% (inactive),
Oc1c(Cl)cc(Cl)c(Cl)c1Cc1c(O)c(Cl)cc(Cl)c1Cl,,31.6 µM (active)
COc1ccccc1NC(=O)N1CCCC1C(=O)NCc1cccs1 (stereo unspecified),0.017% (inactive),

SMILES,"activity, negative = inhibition",Potency
O=C(Nc1ccccc1-c1nnn(CC(=O)N2CCCc3ccccc32)n1)c1cccc(Cl)c1,-0.482% (inactive),
CC1(C(=O)NCc2ccco2)Cc2c(-c3ccc4c(c3)OCO4)ccnc2O1 (stereo unspecified),-0.756% (inactive),
C=C1C2C[C@H](O)C(C)(C)[C@@]2(O)[C@H](O)C[C@]23C[C@@](C)(O)[C@H](CC[C@H]12)[C@H]3O (stereo partly specified),-2.34% (inactive),
COC(=O)[C@@]12C[C@@H](CC(=O)N3CCCCC3)C(=O)N(Cc3ccc4c(c3)OCO4)C1=CCC(C)(C)C2,-2.4% (inactive),
CC(=O)CSc1nc(CCc2ccccc2)c(C#N)c(=O)[nH]1,5.04% (inactive),
CC(C)(C)NC(=O)C(CCc1ccccc1)n1c(=O)c(-c2ccccc2)nc2ccccc21 (stereo unspecified),1.14% (inactive),
COC(=O)[C@]12CCCCC=C1N(Cc1ccccc1)C(=O)[C@H](CC(=O)NCc1ccc(C)o1)C2,-13.8% (inactive),
Nc1nc(SCC(=O)NN(c2ccccc2)c2ccccc2)n[nH]1,1.72% (inactive),
COc1ccc(CN(C)C(=O)CC(c2ccccc2)c2ccccc2)cc1,,50.1 µM (active)
O=C(CSc1n[nH]c(-c2cccs2)n1)N1CCCCC1,6.58% (inactive),
CCOC(=O)N1CCN(C(=O)CSc2nc(C)nc3c2c(=O)n(C)c(=O)n3C)CC1,-1.46% (inactive),
CSc1ncccc1C(=O)OCc1ccc(Br)cc1,-18.6% (inactive),
COCCn1nnnc1CN1CCC(NC(=O)Nc2cccc(OC)c2)CC1,1.59% (inactive),
Cc1cc(C(=O)CC#N)c(C)n1-c1c(C)n(C)n(-c2ccccc2)c1=O,-4.76% (inactive),
Cc1ccc(Nc2cc(C)nc3c(C)ccc([N+](=O)[O-])c23)cc1,,44.7 µM (active)
Cn1nnnc1SCC(=O)NNC(=O)c1ccc(Br)cc1,2.81% (inactive),
CC1CCCN(C(C(=O)Nc2ccc(C(C)C)cc2)c2ccc3c(c2)OCO3)C1 (stereo unspecified),11.7% (inactive),
Cn1ccc(=Nc2ccc(NC(=O)c3ccc(N=c4ccn(C)c5ccc([N+](=O)[O-])cc45)cc3)cc2)cc1,,22.4 µM (active)
COc1ccc(CN2C(=O)C(CC(=O)NCCCCc3ccccc3)CC(C(=O)N3CCOCC3)=C2C)cc1 (stereo unspecified),4.13% (inactive),
Cc1ncc(CO)c(/C=N/NC(=O)c2cccc(S(=O)(=O)N3CCCC3)c2)c1O,19% (inactive),
Cc1cc(NC(=O)Cn2nc(C(F)(F)F)c3c2CCCC3)no1,12.3% (inactive),
Cc1ccc(C(=O)N[C@H](C(=O)N2CCN(c3ncccn3)CC2)C(C)C)cc1,38.4% (inactive),

SMILES,"activity, negative = inhibition",Potency
COC(=O)c1sccc1NC(=O)c1ccc(Cl)cc1,5.53% (inactive),
CCc1ccc(Oc2nc([N+](=O)[O-])nn2C)cc1,-13.8% (inactive),
CC(C)OC(=O)c1sc2nc3c(cc2c1N)C(=O)CCC3,7.66% (inactive),
COc1ccc(-c2cn[nH]c2-c2ccc(OC)cc2)cc1,-25.6% (inactive),
CCOC(=O)[C@]12CCCC=C1N(CCC1=CCCCC1)C(=O)[C@H](CC(=O)N1CCN(C(=O)c3ccco3)CC1)C2,-0.87% (inactive),
COc1ccc(NC(=O)C(C)N2c3cccc4cccc(c34)S2(=O)=O)c(OC)c1 (stereo unspecified),-3.13% (inactive),
O=C(Cn1cc(C(=O)C2CC2)c2ccccc21)Nc1ccccc1Cl,-4.51% (inactive),
CN(C(=O)CSc1nnc(N)s1)c1c(N)n(Cc2ccccc2)c(=O)[nH]c1=O,2.51% (inactive),
Brc1ccc2c(c1)[C@H]1OCC[C@H]1[C@@H](c1cccs1)N2,-14.1% (inactive),
CCCN1CC=C2C(C#N)=C(N)C(C#N)(C#N)C(c3cc(OC)ccc3OC)C2C1 (stereo unspecified),,39.8 µM (active)
CC(C)N(C(=O)Cn1cc(S(=O)(=O)CC(=O)N2CCOCC2)c2ccccc21)C(C)C,1.79% (inactive),
N#C[C@]1(S(=O)(=O)c2ccccc2)C[C@@H]2ON=C(c3cccc(Br)c3)[C@@H]2C1,7.16% (inactive),
Cc1ccc(Cl)cc1N1CCN(C(=O)c2cccc3c(=O)c(C)c(-c4ccccc4)oc23)CC1,,12.6 µM (active)
O=c1[nH]c(SCc2cccc(F)c2)nc2ccccc12,1.6% (inactive),
CCC(=O)NC(Nc1cc(C)ccn1)(C(F)(F)F)C(F)(F)F,-5.15% (inactive),
COCc1cccc(-c2csc(C(O)c3ccc(F)cc3)n2)c1 (stereo unspecified),-6.83% (inactive),
COc1ccc(C(C)NC(=O)C23CC4CC(CC(C4)C2)C3)cc1 (stereo unspecified),-0.52% (inactive),
COC(=O)[C@]12CCCCC=C1N(CCC1=CCCCC1)C(=O)[C@H](CC(=O)N1CCSCC1)C2,9.02% (inactive),
CC(C)C[C@H]1CN([C@@H](CC(C)C)CN2CCC[C@@H]2CN2C(=O)C(=O)NC[C@@H]2Cc2ccccc2)C(=O)C(=O)N1CCc1ccccc1,-25.2% (inactive),
COc1ccc(CNC(=O)C(=O)NCC2OCCN2C(=O)c2ccc(OC)cc2)cc1 (stereo unspecified),-3.12% (inactive),
COC(=O)c1ccccc1OCC(=O)N1CCN(c2ccc(Cl)cc2)CC1,-26.2% (inactive),
CN(C)c1ccc(NC(=O)c2ccncc2)c2ccccc12,4.4% (inactive),

SMILES,"activity, negative = inhibition",Potency
COCOCCn1cc(CN2CCS(=O)(=O)N(Cc3ccc(-c4ccccc4)cc3)C(CC(C)C)C2=O)nn1 (stereo unspecified),,10 µM (active)
CCOC(=O)C1C(C)C(C(C)(C)C)N(S(=O)(=O)c2ccc(C)cc2)C1c1ccccc1 (stereo unspecified),-18.2% (inactive),
COc1ccc(-c2c(C(C)=O)c(C)nc3sc4c(=O)n(-c5ccc(C)cc5)nnc4c23)cc1,-4.14% (inactive),
COc1ccc(OCCCC(=O)Nc2cccc(S(=O)(=O)N3CCCCCC3)c2)cc1,-11.7% (inactive),
C#CCOCCOCCOCCNc1nc(N2CCN(C(=O)[C@H](CCCCN)n3cc([C@@H](N)C(C)CC)nn3)CC2)nc(N2CCN(C(=O)[C@H](Cc3ccc(O)cc3)n3cc([C@@H](N)C(C)CC)nn3)CC2)n1 (stereo partly specified),8.26% (inactive),
O=[N+]([O-])c1cc(Cl)cc(/C=N/NC(=S)Nc2cc(S(=O)(=O)N3CCOCC3)ccc2Cl)c1O,,56.2 µM (active)
CC1(C(=O)Nc2ccc3c(c2)OCCO3)CN(S(C)(=O)=O)CC(=O)N1Cc1cccc(F)c1 (stereo unspecified),-11.3% (inactive),
C#CCOCCOCCOCCNc1nc(N2CCN(C(=O)[C@H](CO)n3cc([C@@H](N)C(C)C)nn3)CC2)nc(N2CCN(C(=O)[C@H](CCC(=O)O)n3cc([C@@H](N)[C@H](C)CC)nn3)CC2)n1,5.29% (inactive),
CCOC(=O)[C@]12CCCC=C1N(Cc1ccc(Cl)cc1Cl)C(=O)[C@H](CC(=O)N1CCCCC1)C2,-17.7% (inactive),
CCOC(=O)N1CCN(Cc2nc3c(c(=O)n(C)c(=O)n3C)n2Cc2ccccc2)CC1,,inactive
S=C(Nc1ccc2c(c1)OCO2)N1CCCC1,1.35% (inactive),
CCCCn1nc(C(=O)OCC(=O)Nc2sccc2C(N)=O)c2ccccc2c1=O,-10.1% (inactive),
COc1ccc(-c2ccc(CN3C(CC(C)C)C(=O)N(Cc4cn(CC5CCCCC5)nn4)CCS3(=O)=O)cc2)cc1 (stereo unspecified),4.18% (inactive),
c1ccc(-c2ccnc3nc(-n4cccc4)nn23)cc1,-2.79% (inactive),
CC(=O)Nc1ccc(SC[C@H](Cc2ccccc2)N2CC[C@@H](C)CCC2=O)cc1,-23.3% (inactive),
O=C1/C(=C/c2ccc(F)cc2)SC(=S)N1NS(=O)(=O)c1ccccc1,,70.8 µM (active)
COc1cc(C(=O)NC2CCN(C)CC2)ccc1Nc1ncc2c(n1)N(C1CCC(O)CC1)CCC(=O)N2C (stereo unspecified),5.33% (inactive),
CCN1CCN(C(=O)c2cc3cc4ccc(OC)cc4nc3s2)CC1,-2.76% (inactive),
CCOC(=O)[C@]12CCCC=C1N(CCC1=CCCCC1)C(=O)[C@H](CC(=O)NCCCCc1ccccc1)C2,-10.5% (inactive),
C/C(=N\NC(=O)c1cccnc1)c1ccc(-n2ccnc2)cc1,4.67% (inactive),
